Test results from PubChem BioAssay (NCATS).
Records with an inconclusive call do not appear. Entries that show only a call come without a potency. Calls of active or inactive are those of the source. Calls come from the whole dose curve; as a rule, active = well fitted curve in the direction sought with a large enough effect; inconclusive = small, poorly fitted or top-dose-only effect, or another doubt; inactive = no such curve, though single readings can be large; an effect the other way counts as inactive or inconclusive.

target: D(1A) dopamine receptor (Homo sapiens) (UniProt P21728); assay: HTS Assay for Allosteric Agonists of the Human D1 Dopamine Receptor: Primary Screen for Agonists (AID 488981); settings: Inducible HEK293 T-REx D1 cells, calcium-flux fluorescence, 180 s kinetic; series mostly up to 41.8 µM
Method in brief: (§1)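 Calcium flux in an inducible, force-coupled HEK293 Trex D1 line (overnight at 30 C): agonist mode is the 180 s kinetic read after compound; potentiator mode is the following 180 s read after dopamine at EC20.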

Chain of D(1A) dopamine receptor (Homo sapiens) (P21728 whole entry, looked up): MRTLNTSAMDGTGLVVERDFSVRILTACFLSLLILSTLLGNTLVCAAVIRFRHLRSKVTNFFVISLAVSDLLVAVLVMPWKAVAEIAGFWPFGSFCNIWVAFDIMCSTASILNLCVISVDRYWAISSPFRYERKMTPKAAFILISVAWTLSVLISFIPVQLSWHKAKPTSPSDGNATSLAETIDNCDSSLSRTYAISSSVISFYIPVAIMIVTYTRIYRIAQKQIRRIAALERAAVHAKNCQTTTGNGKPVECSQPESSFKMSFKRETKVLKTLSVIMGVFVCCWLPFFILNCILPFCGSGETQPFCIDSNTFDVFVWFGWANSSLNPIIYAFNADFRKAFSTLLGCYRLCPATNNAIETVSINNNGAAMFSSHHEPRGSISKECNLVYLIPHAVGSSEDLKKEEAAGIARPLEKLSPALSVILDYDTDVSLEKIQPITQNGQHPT

| Compound | Potency |
| --- | --- |
| CN1CCN(CCCN2c3ccccc3Sc3ccc(Cl)cc32)CC1 | inactive |
| CN1C(C(=O)Nc2ccccn2)=C(O)c2ccccc2S1(=O)=O | inactive |
| CC(C)C(=O)Nc1ccc([N+](=O)[O-])c(C(F)(F)F)c1 | inactive |
| CC(C)Cc1ccc(C(C)C(=O)O)cc1 (configuration not stated) | inactive |
| CN1C2CCC1CC(OC(=O)C(CO)c1ccccc1)C2 (configuration not stated) | inactive |

target: D(1A) dopamine receptor (Homo sapiens) (UniProt P21728); assay: HTS Assay for Allosteric Agonists of the Human D1 Dopamine Receptor: Primary Screen for Potentiators (AID 488982); settings: HEK293 T-REx D1 inducible cells, calcium flux, kinetic fluorescence; series mostly up to 8.37 µM
Method in brief: as §1

| Compound | Potency |
| --- | --- |
| CN1CCN2c3ccccc3Cc3ccccc3C2C1 (configuration not stated) | inactive |
| CCOC(=O)Nc1ccc(NCc2ccc(F)cc2)nc1N | inactive |
| CCN1CCCC1CNC(=O)c1cc(S(=O)(=O)CC)c(N)cc1OC (configuration not stated) | inactive |
| COc1cc2nc(N3CCN(C(=O)c4ccco4)CC3)nc(N)c2cc1OC | inactive |
| CC12CC3CC(C)(C1)CC(N)(C3)C2 | inactive |
| Cc1cnc(C(=O)NCCc2ccc(S(=O)(=O)NC(=O)NC3CCCCC3)cc2)cn1 | inactive |
| Cc1cn([C@H]2C[C@H](N=[N+]=[N-])[C@@H](CO)O2)c(=O)[nH]c1=O | inactive |
| CC(COc1ccccc1)N(CCCl)Cc1ccccc1 (configuration not stated) | inactive |
| O=C1Cc2cc(CCN3CCN(c4nsc5ccccc45)CC3)c(Cl)cc2N1 | inactive |
| CN(C)CCCN1c2ccccc2CCc2ccc(Cl)cc21 | inactive |
| CC(C)Cc1ccc(C(C)C(=O)O)cc1 (configuration not stated) | inactive |

target: D(1A) dopamine receptor (Homo sapiens) (UniProt P21728); assay: HTS Assay for Allosteric Agonists of the Human D1 Dopamine Receptor: Primary Screen for Antagonists (AID 488983); settings: D1 receptor cell assay, antagonist mode, qHTS titration; series mostly up to 41.8 µM;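 note: calcium flux response to an EC80 dopamine challenge measured with no-wash dye; nearly all actives have a fitted effect of over 65% in size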
Method in brief: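 Cells are induced with tetracycline and incubated overnight at 30 C, then loaded with calcium dye for 30 to 90 minutes at room temperature. Compound addition is followed by a 180 s read, then an EC80 dopamine addition and another 180 s read.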

| Compound | Potency |
| --- | --- |
| CCOC(=O)Nc1ccc(NCc2ccc(F)cc2)nc1N | inactive |
| NC(CO)C(=O)NNCc1ccc(O)c(O)c1O (configuration not stated) | inactive |
| CC(CCc1ccc(O)cc1)NCCc1ccc(O)c(O)c1 (configuration not stated) | inactive |
| COc1cc2nc(N3CCN(C(=O)c4ccco4)CC3)nc(N)c2cc1OC | inactive |
| CN(C)C(=O)C(CCN1CCC(O)(c2ccc(Cl)cc2)CC1)(c1ccccc1)c1ccccc1 | inactive |
| CC12CC3CC(C)(C1)CC(N)(C3)C2 | inactive |
| Cc1cnc(C(=O)NCCc2ccc(S(=O)(=O)NC(=O)NC3CCCCC3)cc2)cn1 | inactive |
| NCCCCCC(=O)O | inactive |
| CN1C(C(=O)Nc2ccccn2)=C(O)c2ccccc2S1(=O)=O | inactive |
| CC(C)Cc1ccc(C(C)C(=O)O)cc1 (configuration not stated) | inactive |
| CN1C2CCC1CC(OC(=O)C(CO)c1ccccc1)C2 (configuration not stated) | inactive |

target: ATP-dependent 6-phosphofructokinase (Trypanosoma brucei brucei) (UniProt O15648); assay: qHTS Assay to Find Inhibitors of T. brucei phosphofructokinase: hit validation (AID 492961);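 note: luminescence reports ADP formed as PFK phosphorylates fructose-6-phosphate with ATP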; settings: T. brucei PFK, ADP-Glo luminescence; series mostly up to 51.4 µM
Method in brief: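 In this biochemical qHTS validation, titrated compounds were tested against 1.25 nM PFK with 0.1 mM ATP and 0.5 mM F6P. Percent activity came from controls lacking or containing enzyme.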

Chain of ATP-dependent 6-phosphofructokinase (Trypanosoma brucei brucei) (O15648 whole entry, looked up): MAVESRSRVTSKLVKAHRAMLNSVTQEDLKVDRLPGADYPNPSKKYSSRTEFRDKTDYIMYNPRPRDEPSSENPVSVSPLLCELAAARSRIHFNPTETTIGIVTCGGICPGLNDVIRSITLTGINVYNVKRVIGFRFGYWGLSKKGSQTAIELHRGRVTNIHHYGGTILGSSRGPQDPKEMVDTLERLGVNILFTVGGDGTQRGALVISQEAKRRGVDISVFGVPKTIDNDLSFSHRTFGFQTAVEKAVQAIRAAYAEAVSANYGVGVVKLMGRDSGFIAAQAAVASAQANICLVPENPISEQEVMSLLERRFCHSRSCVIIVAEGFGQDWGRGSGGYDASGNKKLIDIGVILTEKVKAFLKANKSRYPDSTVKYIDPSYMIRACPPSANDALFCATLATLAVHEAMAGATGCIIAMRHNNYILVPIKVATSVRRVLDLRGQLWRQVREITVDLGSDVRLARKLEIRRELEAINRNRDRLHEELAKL

| Compound | Potency |
| --- | --- |
| CCOC(=O)Nc1ccc(NCc2ccc(F)cc2)nc1N | inactive |
| CN(C)C(=N)N=C(N)N | inactive |
| CC(=O)OCC(CCn1cnc2cnc(N)nc21)COC(C)=O | inactive |
| CC[C@@]1(O)C(=O)OCc2c1cc1n(c2=O)Cc2cc3c(CN(C)C)c(O)ccc3nc2-1 | inactive |
| COc1ccccc1OCCNCC(O)COc1cccc2[nH]c3ccccc3c12 (configuration not stated) | inactive |
| O=c1c(O)c(-c2ccc(O)c(O)c2)oc2cc(O)cc(O)c12 | inactive |
| Cc1cn([C@H]2C[C@H](N=[N+]=[N-])[C@@H](CO)O2)c(=O)[nH]c1=O | inactive |
| NCCCCCC(=O)O | inactive |
| Cc1ccc(-c2cc(C(F)(F)F)nn2-c2ccc(S(N)(=O)=O)cc2)cc1 | inactive |
| CC1(CN2CCC(n3c(=O)[nH]c4ccccc43)CC2)OCc2ccccc2-n2cccc21 (configuration not stated) | inactive |
| CC[N+](CC)(CC)CCOc1cccc(OCC[N+](CC)(CC)CC)c1OCC[N+](CC)(CC)CC | inactive |
| CN1C(C(=O)Nc2ccccn2)=C(O)c2ccccc2S1(=O)=O | inactive |
| CC(C)(C)C(=O)Oc1ccc(S(=O)(=O)Nc2ccccc2C(=O)NCC(=O)O)cc1 | inactive |
| CN(CCOc1ccc(NS(C)(=O)=O)cc1)CCc1ccc(NS(C)(=O)=O)cc1 | inactive |
| CS(=O)(=O)CCNCc1ccc(-c2ccc3ncnc(Nc4ccc(OCc5cccc(F)c5)c(Cl)c4)c3c2)o1 | inactive |
